One assay deals with CRL-7250. The assay can be described thus: Cytotoxic Profiling of Annotated Libraries Using Quantitative High-Throughput Screening (AID 1296008). Further: nearly all actives have a fitted effect of over 60% in size. The note with it: Five cell lines viability, CellTiter-Glo ATP luminescence, 48-72 h; max response: active compounds read low. The essentials: (§1)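 Cells exposed to compounds for 48 or 72 hr at 37 degrees Celsius. Viability read as ATP-coupled luminescence with CellTiter-Glo after 10 min at room temperature.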
A general note: Cellular ATP, detected with luciferase, serves as a proxy for viable cell number.

The subject of another assay is HEK293. Described as above. The note with it: Five cell lines viability, CellTiter-Glo ATP luminescence, 48-72 h; max response: active compounds read low. The essentials:
as §1

The structures appear in SMILES notation. Inconclusive results are not listed. Values without a mark were called inactive. Calls of active or inactive are those of the source. The call rests on the fitted dose curve; in most records, active means well fitted inhibition curve with a large enough effect; inconclusive means small, poorly fitted or top-dose-only effect; inactive means flat fitted curve, though single readings scatter.
On the % scale 0 is the no-effect control and ±100 the full control effect; potency means the concentration at half of the fitted maximal effect.

`C(#Cc1nc2ncccc2nc1OCCN1CCCC1)c1ccccc1`: the Potency in the assay with CRL-7250 is 6.51 µM (active); in the assay on HEK293, 1.84 µM (active).
Regarding `C=CC(C)(C)C12C=C(OC)C(=O)N3C(C(C)C)C(=O)NC31N(OC)c1ccccc12` (stereo not given), the max response in the assay with CRL-7250 is 1.83%; in the assay on HEK293 it was -5.71%.
With `CN[C@H](CC(C)C)C(=O)N[C@H]1C(=O)N[C@@H](CC(N)=O)C(=O)N[C@H]2C(=O)N[C@H]3C(=O)N[C@H](C(=O)N[C@H](C(=O)O)c4cc(O)cc(O)c4-c4cc3ccc4O)[C@H](O[C@H]3C[C@](C)(N)[C@@H](O)[C@H](C)O3)c3ccc(c(Cl)c3)Oc3cc2cc(c3O[C@@H]2O[C@H](CO)[C@@H](O)[C@H](O)[C@H]2O[C@H]2C[C@](C)(NCc3ccc(-c4ccc(Cl)cc4)cc3)[C@@H](O)[C@H](C)O2)Oc2ccc(cc2Cl)[C@H]1O`, the max response with CRL-7250 is 0.406%; in the assay with HEK293, -5.83%.
Turning to `Cc1cnc(NC(=O)Nc2cc(Br)c(C)cc2OCC2CNCCO2)cn1` (stereo not given), the Potency in the assay on CRL-7250 was 13 µM (active); in the assay with HEK293, 1.3 µM (active).
For `CC(=O)C=C=C1C(C)(C)CC(O[C@@H]2O[C@H](CO)[C@@H](O)[C@H](O)[C@H]2O)CC1(C)O` (stereo not given in full), the outcome in the assay on CRL-7250 and in the assay on HEK293 was inactive.
In the case of `C/C=C/c1ccc2c(c1)[C@@H](C)[C@H](c1ccc(O)cc1)O2`, the max response is -3.63% in the assay on CRL-7250 and 1.71% in the assay on HEK293.
For `CCOCCn1nc(CC)c2nc(N3CCC(C(=O)O)CC3)nc(Nc3cc(C)ccn3)c21`, in that order: -0.41% and -20%.
Turning to `Cn1cncc1C(N)(c1ccc(Cl)cc1)c1ccc2c(c1)c(-c1cccc(Cl)c1)cc(=O)n2C` (stereo not given), the figures for the Potency with CRL-7250 and in the assay on HEK293 were 23.1 µM (active) and 0.259 µM (active), respectively.
For `COC(=O)CCC(=O)OC[C@]1(C)CCC[C@@]2(C)C3CC[C@]4(C)C=CC3(CCC12)C4` (stereo not given in full), the max response is -4.15% with CRL-7250 and -2.92% in the assay with HEK293.
`Nc1ccc(-c2cccc3c(=O)cc(N4CCOCC4)oc23)cc1`: the Potency with CRL-7250 was 5.8 µM (active); in the assay with HEK293 it was 7.31 µM (active).
Turning to `CNC(=O)c1cccc(-c2ccc3c(N4CCOC[C@@H]4C)nc(N4CCOC[C@@H]4C)nc3n2)c1`, the Potency in the assay on CRL-7250 is 0.58 µM (active); in the assay with HEK293 it was 0.366 µM (active).
Turning to `COc1cc(Nc2nc3ccccc3nc2NS(=O)(=O)c2ccc(NC(=O)c3ccc(OC)c(C)c3)cc2)cc(OC)c1`, the max response was -3.06% with CRL-7250 and 1.81% in the assay with HEK293.
For `CC(c1ncncc1F)C(O)(Cn1cncn1)c1ccc(F)cc1F` (stereo not given), in the assay with CRL-7250, the molecule was called inactive. Also, the max response in the assay on HEK293 is -0.4%.
In the same order, the values of `Cn1nc(C(C)(C)C)cc1C(=O)NC(Cc1cccc(Cl)c1)C(=O)NCC#N` (stereo not given) are “inactive” and -17.2%.
Consider `C/C1=C\CCC2=C[C@@H](OC2=O)c2c(C)coc2C1`, for which the max response is 1.59% in the assay on CRL-7250 and -3.99% with HEK293.
For `Cn1ncnc1COc1nn2c(-c3cc(F)ccc3F)nnc2cc1C(C)(C)C`, the max response in the assay on CRL-7250 is -15.8%; in the assay on HEK293, 0.514%.
`CC(=O)O[C@]1(C(C)=O)CC[C@H]2[C@@H]3C[C@H](C)C4=CC(=O)C=C[C@]4(C)[C@@]3(F)[C@@H](O)C[C@@]21C`: the max response is -19.1% with CRL-7250 and -1.51% in the assay with HEK293.
Take `C[C@@H]1[C@H]2[C@H](O[C@@H]3O[C@H](CO)[C@@H](O)[C@H](O)[C@H]3O)OC=C(C(=O)O)[C@H]2C[C@@H]1O`: in the assay on CRL-7250, the call was inactive. In addition, in the assay on HEK293, the max response was -5.11%.
Consider `CC1CC(O)C2(OC1=O)OC1C(O)C3C4CCC5CC(OC6OC(CO)C(O)C(O)C6OC6OC(C)C(O)C(O)C6O)CCC5(C)C4CCC3(C)C1C2C` (stereo not given), for which the max response in the assay on CRL-7250 was -9.09%. Further, the molecule was classed as inactive in the assay with HEK293.
As for `CCC(C)C(=O)OC1CC(O)C23C4OCC5(C(O)CC2C1(C)C(O)O4)C3C(=O)CC1(C)C(c2ccoc2)CC2OC215` (stereo not given), the figures for the Potency in the assay on CRL-7250 and with HEK293 were 3.55 µM (active) and 2.52 µM (active), respectively.
Turning to `CC1=CCC(C(C)(C)O[C@@H]2O[C@H](CO[C@@H]3O[C@@H](C)[C@H](O)[C@@H](O)[C@H]3O)[C@@H](O)[C@H](O)[C@H]2O)CC1` (stereo not given in full), the max response in the assay on CRL-7250 is -8.36%; with HEK293 it was 2.02%.
With `N#Cc1cnc2cnc(NCc3cccnc3)cc2c1Nc1ccc(F)c(Cl)c1`, the Potency with CRL-7250 was 5.17 µM (active); in the assay on HEK293, 3.66 µM (active).
Take `CC(C)Oc1ccc(C(=O)NC(CNC(=O)CN(C)C)Cc2ccc(-c3cn4cccc(C(C)O)c4n3)cc2)cc1Cl` (stereo not given): the max response in the assay on CRL-7250 was -25.1%. Besides, the Potency in the assay with HEK293 is 0.206 µM (active).
On to `CC1=C(C(=O)O)/C(=C/CO[C@@H]2O[C@H](COC(=O)/C=C/c3ccc(O)cc3)[C@@H](O)[C@H](O)[C@H]2O)C(O)C1` (stereo not given in full), for which the max response in the assay on CRL-7250 is 0.839%; with HEK293, 1.96%.
With `Cc1cc(C)nc(NS(=O)(=O)c2ccc(NC(=S)NC(=O)COc3ccc(Br)cc3Cl)cc2)n1`, the max response in the assay with CRL-7250 was 3.21%; in the assay on HEK293, 2.6%.

Values taken from PubChem BioAssay (NCATS).
